Inconclusive results are not listed. Active and inactive are the calls of the source. Calls come from the whole dose curve; as a rule, active = well fitted inhibition curve with a large enough effect; inconclusive = small, poorly fitted or top-dose-only effect; inactive = flat fitted curve, though single readings scatter.
molecular target: Ferritin light chain (Equus caballus) (UniProt P02791); assay: Confirmation Assay for Identification of Novel General Anesthetics; settings: apoferritin 1-aminoanthracene fluorescence displacement; note: nearly all actives have a fitted effect of over 40% in size
Procedure, shortened: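 Competitive displacement of profluorescent 1-aminoanthracene from 10 uM horse-spleen apoferritin in 50% saturated 1-AMA/PBS; 10 min RT, fluorescence Ex 380/Em 535. Normalized to free 1-AMA and complex; four-parameter Hill fit.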
Potency is the fitted concentration of half-maximal effect.

Chain of Ferritin light chain (Equus caballus) (P02791 2-175 limits assumed): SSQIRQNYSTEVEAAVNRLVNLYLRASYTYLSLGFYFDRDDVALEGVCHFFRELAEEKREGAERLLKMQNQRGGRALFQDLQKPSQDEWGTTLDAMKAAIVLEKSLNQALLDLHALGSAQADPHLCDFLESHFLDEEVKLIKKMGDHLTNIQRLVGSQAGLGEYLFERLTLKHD

Potency, active:
Nn1cnnc1SCC(=O)Nc1ccc(C2CCCCC2)cc1 7.08 µM
NC(=O)COC(=O)CC12CC3CC(CC(C3)C1)C2 15.8 µM
C/C(=N\O)C(C)(C)Nc1ccc(Br)cc1 8.91 µM
Cc1ccc(O)c(Sc2cc(C)ccc2O)c1 7.94 µM
COc1ccc(CNc2ccc(C)c(C)c2)cc1 15.8 µM
CC1(C)CC(=O)N(Cc2ccccc2)C(=O)C1 8.91 µM
O=C(CN1CCOCC1)Nc1ccc(C2CCCCC2)cc1 31.6 µM
Oc1ccc(Cc2ncc(C(F)(F)F)cc2Cl)cc1 15.8 µM
Cc1ccc(OCc2cc(C(=O)N3CCCCCCC3)no2)cc1C 22.4 µM
Nc1ccccc1Oc1ccc2ccccc2c1 11.2 µM
O=C(COC(=O)c1cccs1)NC12CC3CC(CC(C3)C1)C2 11.2 µM
Nc1nnc(SCc2ccccc2Cl)s1 14.1 µM
Clc1ccc(Nc2nc(C3CC3)cs2)cc1 39.8 µM
N#CC(Nc1ccccc1)c1ccccc1OCc1ccccc1 (stereo not drawn) 35.5 µM
ON1C(c2ccc(Cl)cc2Cl)N(O)[C@H]2CCCC[C@H]21 (stereo partly drawn) 7.94 µM
CN(CC(=O)Nc1ccccc1Cl)C1CCCCC1 15.8 µM
Cc1ccc(-c2ccc(=O)n(CC(=O)NCCc3ccccc3)n2)cc1 6.31 µM
O=C(COc1ccccc1)N1CCCCCCC1 12.6 µM
Cc1cc(C)n2nc(CC(=O)NC3CCCCCCC3)nc2n1 10 µM
Clc1ccc(NCc2ccsc2)cc1 25.1 µM
Cc1cc(NS(=O)(=O)N(C)C)ccc1C(C)C 20 µM
CCCNC(=O)c1csc2c1CCCCC2 28.2 µM
CC(C)(Nc1ccccc1)C(=O)c1ccccc1 12.6 µM
NS(=O)(=O)c1cccnc1Nc1cccc(C(F)(F)F)c1 10 µM
CCCn1nnc(NC(=O)COc2ccc(C3CCCCC3)cc2)n1 12.6 µM
Cc1ccccc1Cn1nnc2sc3c(c2c1=O)CCCC3 15.8 µM
O=C(COC(=O)c1cccs1)NCC1CCCCC1 20 µM
Nc1ccc(Nc2ccccc2)c(Cl)c1 12.6 µM
COc1ccc(OCCC(=O)NCC23CC4CC(CC(C4)C2)C3)cc1 6.31 µM
CCc1ccc(NC(=S)N2CCCCCCC2)cc1 14.1 µM
CCc1ccc(NC(=O)C2(C)Cc3ccccc3C(=O)O2)cc1 (stereo not drawn) 31.6 µM
CC(C)c1ccccc1OCC(=O)N1CCCCCCC1 11.2 µM
CC(C)CCSc1nc2ccccc2[nH]1 15.8 µM
Cc1csc(Nc2ccc(Cl)cc2)n1 31.6 µM
COc1cccc(NC(=O)CN2C(=O)NC(C)(CCC(C)C)C2=O)c1 (stereo not drawn) 17.8 µM
Nc1nc(-c2cc(Cl)cc(Cl)c2OC(F)F)cs1 8.91 µM
Cc1ccc(CNC(=O)c2nnn(-c3cccc(C)c3)c2N)cc1 17.8 µM
O=C(CCC1CCCCC1)Nc1nccs1 39.8 µM

Reference: PubChem BioAssay AID489008 (National Center for Advancing Translational Sciences (NCATS), 2010)
